# In PubChem BioAssay AID1259343 (VanderVen Lab, College of Veterinary Medicine, Cornell …, 2017):
# The campaign covered roughly 6,200 compounds. About 2,900 (47%) were called active. The set was probably picked from earlier hits. The list shows a part of the results. A number with no mark means an inactive call. Cut-off read from the data, not from the text of the source: active = inhibition above about 50%; inactive = the rest.
# Assay: Mycobacterium tuberculosis growth inhibition, primary screen (AID 1259343)
# Conditions: inhibition: at 10 µM, stronger effect = higher value; outcome: 10 uM
row,SMILES,inhibition
1,COc1ccc(COc2ccc(N(C)C(N)=O)cc2)c(Cl)c1,15.9%
2,COc1ccc(OCCCOc2ccc(Cl)cc2Cl)cc1,27.8%
3,COc1ccc(OCCN2CCN(c3ccc([N+](=O)[O-])cc3)CC2)cc1,90.8% (active)
4,O=C(O)C1CCN(C(=O)c2ccc(-c3ccc(Cl)cc3)s2)CC1,1.69%
5,Cc1ccccc1CCNC(=O)Cn1c(-c2cccs2)n[nH]c1=S,1.7%
6,c1ccc(-c2nc3c(NC4CCCCC4)nccc3[nH]2)cc1,76.1% (active)
7,NC(CC1CCCC1)c1ccc(Oc2ccccc2)cc1 (configuration not stated),79.5% (active)
8,CCCC(=O)N1CCCC1C(=O)Nc1ccc(-c2ccccc2)nn1 (configuration not stated),-13%
9,O=C(Cc1ccc2c(c1)CCC2)NCCc1ccc2c(c1)OCCO2,37.8%
10,COc1ccc2oc(=O)cc(-c3cc4cc(Br)ccc4o3)c2c1,-2.37%
11,O=C(CCc1n[nH]c(=S)[nH]c1=O)NCc1cccc(C(F)(F)F)c1,-13.8%
12,COc1cccc(C=C2N=C(c3ccccc3OC(F)F)OC2=O)c1,86.9% (active)
13,Cn1cc(Br)cc1C(=O)Nc1cc2c(cc1Cl)OCO2,88.7% (active)
14,CCCCc1ccc(-c2csc(NC(=O)C3(C)CCOCC3)n2)cc1,43.9%
15,C=CCOc1ccc(S(=O)(=O)c2ccc(O)cc2)cc1,24.3%
16,CCc1cc(=O)[nH]c(-n2nc(C)cc2NC(=O)c2cccc(C)c2)n1,101% (active)
17,O=C(O)c1sc(Cl)cc1/C=C\c1ccccc1,4.33%
18,NC(=O)c1cccc(COc2cc(Cl)cc(Cl)c2)c1,49.7%
19,CCc1c(C)nc(-n2nc(C)cc2NC(=O)c2ccccc2)[nH]c1=O,-16.5%
20,Cc1ccc(NCc2ccc(C(=O)NCC3(CO)CCC3)cc2)cc1,43.9%
21,Cc1cccc(-c2ccc(NC(=O)C3CCN(C(=O)CCc4ccncc4)CC3)cc2)c1,85% (active)
22,Cc1cccc(OCc2ccc(C(N)=O)cc2)c1C,64.1% (active)
23,O=C(O)C1CCN(c2ncnc3cc(-c4ccc(F)cc4)sc23)CC1,14.5%
24,Cc1cnc(NC(=O)c2cccc(OC(F)F)c2)s1,-11.7%
25,O=[N+]([O-])c1ccc(N2CCNCC2)cc1NC1C2CC3CC(C2)CC1C3 (configuration not stated),83.1% (active)
26,CCn1c(SCC(=O)Nc2ccc(I)cc2)nnc1-c1ccco1,10.3%

row,SMILES,inhibition
1,O=C(Nc1ccc2c(c1)CN(C(=O)/C=C/c1cccs1)CC2)c1ccccn1,58.9% (active)
2,O=C(C=Cc1ccc(OC(F)F)cc1)c1ccc(O)cc1,81.8% (active)
3,Cc1ccc(-c2cc(C(F)F)nc(S(C)(=O)=O)n2)cc1,90.4% (active)
4,Cc1cc(Cl)ccc1OC(C)c1nnc(SCCC2CCCCC2)o1 (configuration not stated),10.5%
5,O=C(c1ccno1)N1CCC(Cc2ccc(F)cc2)CC1,56.4% (active)
6,O=c1c(Cl)c(Cl)cnn1-c1ccc(N2CCOC(c3ccccc3)C2)c(Cl)c1 (configuration not stated),16.1%
7,Nc1ccn2ncc([P+](c3ccccc3)(c3ccccc3)c3ccccc3)c2n1,24%
8,COC(=O)c1ccc(-c2noc(CN3CCC(C(O)c4cccs4)CC3)n2)cc1 (configuration not stated),16.3%
9,O=C(CCCc1cccs1)N1CCN(c2ccccc2O)CC1,13%
10,C=C(Br)Cn1c(-c2cccs2)nc2ccccc21,4.18%
11,CCCCCCSc1nnc2nc(C)cc(C)n12,58.4% (active)
12,Clc1cc(CSc2nnnn2C2CCCC2)cc2c1OCCO2,-23.6%
13,CCOc1ccc(N2C(=O)C3N=NN(Cc4cccc(C)c4)C3C2=O)cc1 (configuration not stated),78.4% (active)
14,C=CC(=O)Nc1cccc(Sc2nc(Nc3ccc(N4CCN(C)CC4)cc3)ncc2Cl)c1,33.2%
15,COc1ccc(OCC(=O)Nc2cc(-c3cccs3)nn2-c2nc(C)cc(=O)[nH]2)cc1,99.1% (active)
16,N#Cc1nc(NC(=O)c2ccc(N3CCCC3)c(F)c2)[nH]c1C#N,70.6% (active)
17,Cn1ncc2c(N3CCN(CC(=O)Nc4ccc(Cl)cc4F)CC3)ncnc21,88.8% (active)
18,O=[N+]([O-])c1ccc2[nH]c(=S)sc2c1,-16.1%
19,CCOC(=O)c1nn(-c2ccc(C)cc2)c(=O)cc1NC(=O)C1CCCC1,-7.9%
20,CC(=O)c1cc(CN2CCC(C(=O)Nc3ccc(Oc4ccccc4)nc3)CC2)cs1,63.2% (active)
21,Cc1ccccc1C1(O)CCN(C(=O)CCC2CCCC2)C1 (configuration not stated),68% (active)
22,Nc1ccc(-c2nc(-c3ccccc3)c3cc(N)ccc3n2)cc1,29.6%
23,Cc1cc(=O)[nH]c(-n2nc(C)cc2NC(=O)C2CCCC2)n1,98.1% (active)
24,O=S(=O)(Nc1c(F)cccc1F)c1c(Cl)cccc1Cl,78.8% (active)
25,CCc1ccc(NC(=O)N2CCN(c3nc(-c4ccc(Cl)cc4)nc(C)c3C)CC2)cc1,28.1%
26,OCC1(CCOc2ccccc2)CCN(Cc2cc3ccccc3o2)CC1,28.8%
